PubChem BioAssay (Tox21)
Inconclusive results are not listed. Activity calls are given as the source filed them. Unless noted, calls come from the whole dose curve; as a rule, active = well fitted curve in the direction sought with a large enough effect in the repeat runs; inconclusive = weak or mixed curves; inactive = no such curve, though single readings can be large; an effect the other way counts as inactive or inconclusive.

Legend:
[1] = qHTS assay to identify small molecule antagonists of the sonic hedgehog signaling (Shh) pathway (AID 1259369; calls by dose curve; note: nearly all actives have a fitted effect of over 45% in size; note: potency is the fitted concentration of half-maximal effect)
How it was run: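 Luminescence readout: firefly Luc under Gli1 response element in 3T3Gli1-Luc cells (NIH/3T3 clone). Antagonist mode, stimulation by conditioned medium; compound exposure 24hr at 37 C, 5% CO2.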

[2] = molecular target: Estrogen receptor beta (Homo sapiens) (UniProt Q92731); test: qHTS assay to identify small molecule agonists of the estrogen receptor beta (ER-beta) signaling pathway (AID 1259377; active = well fitted activation curve with a large enough effect in the signal ratio in the repeat runs, not every such curve was filed as active; the % refers to the signal ratio)
Chain of Estrogen receptor beta (Homo sapiens) (Q92731 whole entry, looked up, the tested form may be a part): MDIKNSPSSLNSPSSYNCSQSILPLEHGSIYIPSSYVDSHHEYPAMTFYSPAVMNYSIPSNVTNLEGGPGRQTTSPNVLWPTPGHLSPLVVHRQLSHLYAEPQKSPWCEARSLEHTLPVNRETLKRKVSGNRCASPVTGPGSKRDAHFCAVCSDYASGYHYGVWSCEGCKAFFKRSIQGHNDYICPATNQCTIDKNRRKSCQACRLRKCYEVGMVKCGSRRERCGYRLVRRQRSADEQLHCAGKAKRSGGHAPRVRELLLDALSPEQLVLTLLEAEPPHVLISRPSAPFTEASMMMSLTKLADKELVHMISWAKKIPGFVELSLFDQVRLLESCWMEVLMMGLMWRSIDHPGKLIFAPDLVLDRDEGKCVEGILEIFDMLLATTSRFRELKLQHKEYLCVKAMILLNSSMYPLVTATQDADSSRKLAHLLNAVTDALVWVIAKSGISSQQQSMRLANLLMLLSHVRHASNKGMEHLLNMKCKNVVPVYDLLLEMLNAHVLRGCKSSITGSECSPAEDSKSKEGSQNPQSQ
How it was run: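 Agonist mode cell assay in GripTite HEK293T cells expressing an ER-beta fusion that drives beta-lactamase from an Upstream Activator Sequence; 16 hr compound exposure at 37C, then 2 h LiveBLAzer B/G FRET substrate at room temperature, fluorescence read-out.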

[3] = qHTS assay to identify small molecule agonists of the androgen receptor (AR) signaling pathway in the presence of an antagonist - cell viability counter screen (AID 1259379); note: nearly all actives have a fitted effect of over 25% in size; note: potency is the fitted concentration of half-maximal effect
How it was run: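 Viability counter screen: CellTiter-Fluor fluorescence, measured in the same wells as the luciferase read-out. MDA-kb2 cells, 3,000/well, with nilutamide at 3.0uM final and compounds at 15 concentrations, 16 hr at 37C, 0% CO2.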

[4] = qHTS assay to identify small molecule antagonists of the estrogen receptor beta (ER-beta) signaling pathway - cell viability counter screen (AID 1259382); note: nearly all actives have a fitted effect of over 55% in size; note: potency is the fitted concentration of half-maximal effect
How it was run: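 Luminescent ATP read-out (CellTiter-Glo, 30 min, RT) taken in the same wells as the bla reporter assay. HEK293T ER-beta-UAS-bla cells in 2% charcoal-stripped FBS were exposed to compounds with 1nM E2 for 16 hr at 37C.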

[5] = qHTS assay to identify small molecule agonists or antagonists of the thyroid stimulating hormone receptor (TSHR) signaling pathway - wild type cell line counter screen (AID 1259384; calls by dose curve)
How it was run: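 Counter screen in untransfected Hek293: compounds (15-point titration, triplicate) plus phosphodiesterase inhibitor Ro20-1724 added after 18 h plating; 30 min RT. Intracellular cAMP via competitive d2/cryptate immunoassay, 1 h incubation.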

[6] = molecular target: Thyrotropin receptor (Homo sapiens) (UniProt P16473); test: qHTS assay to identify small molecule antagonists of the thyroid stimulating hormone receptor (TSHR) signaling pathway (AID 1259385; calls by dose curve; note: nearly all actives have a fitted effect of over 20% in size; note: potency is the fitted concentration of half-maximal effect)
Chain of Thyrotropin receptor (Homo sapiens) (P16473 whole entry, looked up): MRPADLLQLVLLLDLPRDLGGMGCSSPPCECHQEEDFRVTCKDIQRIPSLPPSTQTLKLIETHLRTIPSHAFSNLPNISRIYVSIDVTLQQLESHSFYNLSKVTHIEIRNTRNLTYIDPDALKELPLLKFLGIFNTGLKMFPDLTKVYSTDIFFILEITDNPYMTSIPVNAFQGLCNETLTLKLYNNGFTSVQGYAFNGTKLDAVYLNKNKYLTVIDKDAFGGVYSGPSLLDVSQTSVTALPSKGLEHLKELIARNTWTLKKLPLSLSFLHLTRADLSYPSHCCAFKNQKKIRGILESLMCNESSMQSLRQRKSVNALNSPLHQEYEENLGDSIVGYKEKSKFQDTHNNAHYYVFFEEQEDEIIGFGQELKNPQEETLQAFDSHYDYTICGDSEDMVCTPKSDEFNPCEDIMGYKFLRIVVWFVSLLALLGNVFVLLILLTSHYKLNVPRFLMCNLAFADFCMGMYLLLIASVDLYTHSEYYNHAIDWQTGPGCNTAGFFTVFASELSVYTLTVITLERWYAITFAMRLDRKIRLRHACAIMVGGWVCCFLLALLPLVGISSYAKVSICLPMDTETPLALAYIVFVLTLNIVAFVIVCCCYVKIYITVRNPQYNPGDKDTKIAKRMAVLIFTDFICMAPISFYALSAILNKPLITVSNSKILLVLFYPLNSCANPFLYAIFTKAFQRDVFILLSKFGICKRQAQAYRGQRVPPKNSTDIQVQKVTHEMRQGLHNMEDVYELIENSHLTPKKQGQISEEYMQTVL
How it was run: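 Antagonist mode: compound-treated TSHR-expressing HEK293 cells were stimulated with 1.5 ng/mL TSH (final) in presence of Ro20-1724 for 30 min at RT. HTRF cAMP detection after 1 h; each compound tested at 15 concentrations, triplicate.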

[7] = qHTS assay to identify small molecule agonists of the estrogen receptor alpha (ER-alpha) signaling pathway in the presence of an antagonist - cell viability counter screen (AID 1259386);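 note: cells exposed to compounds for 22 h at 37 °C before the viability read; nearly all actives have a fitted effect of over 30% in size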; note: potency is the fitted concentration of half-maximal effect
How it was run: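 Read-out: CellTiter-Fluor fluorescence after 1hr reagent incubation, measured in the same wells as the luciferase readout. VM7Luc4E2 cells were exposed to 15 compound concentrations with 10.0nM ICI-182,780 for 22hr at 37C.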

[8] = qHTS assay to identify small molecule antagonists of the progesterone receptor (PR) signaling pathway - cell viability counter screen (AID 1346798); note: nearly all actives have a fitted effect of over 50% in size; note: potency is the fitted concentration of half-maximal effect
How it was run: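 Counter screen for cytotoxicity: viability of PR-UAS-bla HEK293T cells was measured with CellTiter-Glo luminescence following 16 hr compound exposure in the presence of R5020.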

[9] = qHTS assay to identify small molecule agonists of the progesterone receptor (PR) signaling pathway - cell viability counter screen (AID 1346799; calls by dose curve; note: nearly all actives have a fitted effect of over 45% in size; note: potency is the fitted concentration of half-maximal effect)
How it was run: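 Cells (PR-UAS-bla HEK293T) are plated at 3,000/well in 2% charcoal-stripped FBS medium, rested 6 hr, dosed and incubated 16 hr at 37C. CellTiter-Glo is then added and luminescence measured after 30 min at room temperature.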

[10] = qHTS assay to identify small molecule antagonists of the TGF-beta/Smad signaling pathway - cell viability counter screen (AID 1346824); note: nearly all actives have a fitted effect of over 50% in size; note: potency is the fitted concentration of half-maximal effect
How it was run: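 Cytotoxicity counter-screen run in the same wells as the beta-lactamase Smad reporter read: CellTiter-Glo luminescence after 30 min at room temperature. HEK 293T SBE-bla cells had 5 hr compound exposure at 37 C with TGF-beta1 (0.25 ng/mL stock).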

[11] = qHTS assay to identify small molecule agonists of the TGF-beta/Smad signaling pathway - cell viability counter screen (AID 1346829); note: nearly all actives have a fitted effect of over 45% in size; note: potency is the fitted concentration of half-maximal effect
How it was run: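 HEK 293T SBE-bla line, 5 hr compound exposure at 37 C, multiplexed CellTiter-Glo viability read by luminescence.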

[12] = qHTS assay to identify small molecule agonists of the TGF-beta/Smad signaling pathway (AID 1346859; active = well fitted activation curve with a large enough effect in the signal ratio in the repeat runs, not every such curve was filed as active; the % refers to the signal ratio; note: series mostly up to about 77 µM)
How it was run: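 Reporter line: HEK 293T with stably integrated SBE-controlled beta-lactamase. Compound exposure lasts 5 hr at 37 C and 5% CO2; substrate loading follows for 2 hr at room temperature, with emission read at 460 and 530 nm.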

[13] = molecular target: Thyrotropin-releasing hormone receptor (Homo sapiens) (UniProt P34981); test: qHTS assay to identify small molecule antagonists of the thyrotropin-releasing hormone receptor (TRHR) signaling pathway (AID 1346877; active = well fitted inhibition curve with a large enough effect in the repeat runs, not every such curve was filed as active; note: series mostly up to about 51 µM)
Chain of Thyrotropin-releasing hormone receptor (Homo sapiens) (P34981 whole entry, looked up): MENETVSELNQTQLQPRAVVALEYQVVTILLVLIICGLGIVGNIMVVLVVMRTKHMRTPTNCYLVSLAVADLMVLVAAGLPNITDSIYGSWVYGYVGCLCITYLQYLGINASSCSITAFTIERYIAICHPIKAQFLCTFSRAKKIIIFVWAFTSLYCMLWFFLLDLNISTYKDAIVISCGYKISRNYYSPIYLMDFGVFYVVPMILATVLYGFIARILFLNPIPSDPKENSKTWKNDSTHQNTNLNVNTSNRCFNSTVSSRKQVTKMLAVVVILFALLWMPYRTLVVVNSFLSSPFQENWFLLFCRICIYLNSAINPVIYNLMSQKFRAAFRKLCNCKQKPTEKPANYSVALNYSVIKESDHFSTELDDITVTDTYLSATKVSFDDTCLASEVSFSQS
How it was run: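 HEK293/TRHR cells, 18 h, 37 °C; Ca2+ dye 2 h; cpd 5 min RT; TRH 1 nM final; fluorescence read 3 min, 1 s intervals; 15 concs, triplicate.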

[14] = molecular target: Thyrotropin-releasing hormone receptor (Homo sapiens) (UniProt P34981); test: qHTS assay to identify small molecule agonists of the thyrotropin-releasing hormone receptor (TRHR) signaling pathway (AID 1346891; calls by dose curve;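 note: HEK293 cells expressing TRHR with calcium dye readout; series mostly up to about 58 µM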)
How it was run: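 Cells: TRHR-Hek293, seeded and incubated 18 h. Dye loading: 2 h at 37 °C. Compound added from DMSO stock by pin tool. Read-out: kinetic calcium fluorescence over 3 min.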

[15] = molecular target: Progesterone receptor (Homo sapiens) (UniProt P06401); test: qHTS assay to identify small molecule agonists of the progesterone receptor (PR) signaling pathway (AID 1346784; calls by dose curve; note: nearly all actives have a fitted effect of over 30% in size)
Chain of Progesterone receptor (Homo sapiens) (P06401 whole entry, looked up): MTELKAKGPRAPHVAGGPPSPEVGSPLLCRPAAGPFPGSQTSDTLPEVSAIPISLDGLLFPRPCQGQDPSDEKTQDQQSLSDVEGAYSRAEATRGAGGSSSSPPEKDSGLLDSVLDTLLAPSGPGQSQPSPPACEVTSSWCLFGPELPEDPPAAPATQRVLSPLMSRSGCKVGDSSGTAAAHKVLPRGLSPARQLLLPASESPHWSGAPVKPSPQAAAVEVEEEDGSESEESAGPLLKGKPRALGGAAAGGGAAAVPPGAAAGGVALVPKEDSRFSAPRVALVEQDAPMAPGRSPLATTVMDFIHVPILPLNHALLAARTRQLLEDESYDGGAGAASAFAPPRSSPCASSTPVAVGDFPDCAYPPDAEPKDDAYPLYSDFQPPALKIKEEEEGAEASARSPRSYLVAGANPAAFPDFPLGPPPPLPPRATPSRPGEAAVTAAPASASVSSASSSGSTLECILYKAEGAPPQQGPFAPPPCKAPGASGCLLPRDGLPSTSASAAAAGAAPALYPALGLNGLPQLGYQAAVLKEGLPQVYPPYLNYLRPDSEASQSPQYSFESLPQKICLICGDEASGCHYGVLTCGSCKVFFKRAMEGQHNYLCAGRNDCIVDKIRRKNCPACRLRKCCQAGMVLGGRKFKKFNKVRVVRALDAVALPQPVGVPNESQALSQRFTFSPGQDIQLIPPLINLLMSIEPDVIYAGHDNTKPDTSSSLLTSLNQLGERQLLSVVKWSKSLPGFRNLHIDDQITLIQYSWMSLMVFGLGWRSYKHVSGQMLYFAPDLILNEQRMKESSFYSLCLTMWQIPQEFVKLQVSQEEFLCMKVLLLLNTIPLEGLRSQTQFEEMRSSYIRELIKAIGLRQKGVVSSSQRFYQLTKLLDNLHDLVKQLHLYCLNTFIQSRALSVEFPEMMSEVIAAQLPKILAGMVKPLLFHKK
How it was run: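 Cells (PR-UAS-bla HEK 293T, GripTite) were plated in assay medium containing 2% charcoal-stripped FBS and incubated 6 hr. Test compounds in DMSO were added for 16 hr at 37C. FRET substrate was then loaded for 2 hr at room temperature before fluorescence reading.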

[16] = molecular target: Progesterone receptor (Homo sapiens) (UniProt P06401); test: qHTS assay to identify small molecule antagonists of the progesterone receptor (PR) signaling pathway (AID 1346795; active = well fitted inhibition curve with a large enough effect in the signal ratio in the repeat runs, not every such curve was filed as active; the % refers to the signal ratio; note: potency is the fitted concentration of half-maximal effect)
How it was run: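 Antagonist mode: compounds tested against 1 nM (final) promegestone stimulation in HEK293T cells expressing PR-UAS-bla reporter, 16 hr at 37C, 5% CO2; beta-lactamase activity detected via B/G FRET substrate after 2 hr at room temperature.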

[17] = molecular target: Estrogen receptor (Homo sapiens) (UniProt P03372); test: qHTS assay to identify small molecule agonists of the estrogen receptor alpha (ER-alpha) signaling pathway in the presence of an antagonist (AID 1259383; calls by dose curve; note: top concentration of the series differs between compounds; nearly all actives have a fitted effect of over 15% in size)
Chain of Estrogen receptor (Homo sapiens) (P03372 whole entry, looked up): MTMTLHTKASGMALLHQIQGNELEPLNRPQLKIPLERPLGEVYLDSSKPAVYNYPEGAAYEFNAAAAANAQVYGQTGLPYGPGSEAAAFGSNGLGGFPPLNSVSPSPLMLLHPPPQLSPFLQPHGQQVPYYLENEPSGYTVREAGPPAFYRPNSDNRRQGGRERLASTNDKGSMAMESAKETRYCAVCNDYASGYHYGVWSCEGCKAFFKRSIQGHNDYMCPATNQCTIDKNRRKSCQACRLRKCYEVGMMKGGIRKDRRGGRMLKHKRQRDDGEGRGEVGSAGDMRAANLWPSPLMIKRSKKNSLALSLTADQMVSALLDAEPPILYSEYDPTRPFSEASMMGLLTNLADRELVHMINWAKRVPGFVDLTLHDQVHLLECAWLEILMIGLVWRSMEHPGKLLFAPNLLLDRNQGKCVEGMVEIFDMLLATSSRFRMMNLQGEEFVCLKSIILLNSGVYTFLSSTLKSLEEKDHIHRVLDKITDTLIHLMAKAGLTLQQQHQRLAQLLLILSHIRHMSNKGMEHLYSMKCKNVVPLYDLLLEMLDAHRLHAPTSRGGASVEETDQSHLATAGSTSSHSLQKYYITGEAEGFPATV
How it was run: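 Luciferase luminescence (ONE-Glo, 30min at room temperature) measured in VM7Luc4E2 cells after 22hr compound exposure at 15 concentrations, with 10.0nM ICI-182,780 final present; cells express endogenous ER-alpha and carry four EREs upstream of luciferase.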

[18] = qHTS assay to identify small molecule agonists of the estrogen receptor beta (ER-beta) signaling pathway - cell viability counter screen (AID 1259380); note: potency is the fitted concentration of half-maximal effect; nearly all actives have a fitted effect of over 30% in size
How it was run: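 Luminescence read-out (CellTiter-Glo, 30 min, room temp) taken in the same wells as the beta-lactamase reporter assay; ER-beta-UAS-bla HEK293T cells exposed to DMSO-dissolved compounds for 16 hr at 37C in 2% charcoal-stripped FBS medium.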

[19] = molecular target: Androgen receptor (Homo sapiens) (UniProt P10275); test: qHTS assay to identify small molecule agonists of the androgen receptor (AR) signaling pathway in the presence of an antagonist (AID 1259381; calls by dose curve; note: nearly all actives have a fitted effect of over 15% in size)
Chain of Androgen receptor (Homo sapiens) (P10275 whole entry, looked up): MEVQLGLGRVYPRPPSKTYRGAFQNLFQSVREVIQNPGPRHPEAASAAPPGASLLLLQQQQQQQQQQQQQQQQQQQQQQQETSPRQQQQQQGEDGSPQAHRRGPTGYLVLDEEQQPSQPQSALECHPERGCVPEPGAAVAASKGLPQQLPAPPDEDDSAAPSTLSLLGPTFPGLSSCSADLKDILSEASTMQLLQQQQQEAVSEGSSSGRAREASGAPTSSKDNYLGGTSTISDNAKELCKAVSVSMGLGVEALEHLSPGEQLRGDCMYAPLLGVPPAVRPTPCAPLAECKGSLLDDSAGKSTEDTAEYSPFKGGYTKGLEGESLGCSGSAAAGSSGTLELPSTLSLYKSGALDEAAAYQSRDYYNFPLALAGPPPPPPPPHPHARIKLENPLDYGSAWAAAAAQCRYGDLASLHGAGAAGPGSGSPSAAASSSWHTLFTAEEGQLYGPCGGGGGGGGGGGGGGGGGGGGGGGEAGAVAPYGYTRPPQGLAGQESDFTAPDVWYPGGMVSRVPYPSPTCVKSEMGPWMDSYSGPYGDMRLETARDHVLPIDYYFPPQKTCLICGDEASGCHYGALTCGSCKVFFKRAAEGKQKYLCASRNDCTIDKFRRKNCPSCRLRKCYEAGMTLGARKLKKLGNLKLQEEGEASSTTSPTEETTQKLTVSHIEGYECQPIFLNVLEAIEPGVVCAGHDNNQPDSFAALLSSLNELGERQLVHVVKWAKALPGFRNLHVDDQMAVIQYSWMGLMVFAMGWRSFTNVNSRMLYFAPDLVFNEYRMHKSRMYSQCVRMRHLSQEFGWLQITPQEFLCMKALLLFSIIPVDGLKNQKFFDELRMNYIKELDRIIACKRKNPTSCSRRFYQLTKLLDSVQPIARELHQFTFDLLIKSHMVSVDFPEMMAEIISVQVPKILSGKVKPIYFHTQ
How it was run: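 Luciferase read-out (ONE-Glo, 30min room temperature) in MDA-kb2 MMTV-reporter cells; agonist mode run in presence of AR antagonist nilutamide, 3.0uM final. Compounds tested as 15-point series, 16hr exposure at 37C, 0% CO2.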

[20] = molecular target: Estrogen receptor beta (Homo sapiens) (UniProt Q92731); test: qHTS assay to identify small molecule antagonists of the estrogen receptor beta (ER-beta) signaling pathway (AID 1259378; active = well fitted inhibition curve with a large enough effect in the signal ratio in the repeat runs, not every such curve was filed as active; the % refers to the signal ratio; note: potency is the fitted concentration of half-maximal effect)
How it was run: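 Antagonist mode: compounds added to beta-lactamase reporter HEK293T ER-beta-UAS cells stimulated with E2 (1nM final), 16 hr at 37C. LiveBLAzer B/G FRET substrate, 2 hours room temperature, fluorescence read-out.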

Measured: Potency

O=C(OCC(COC(=O)c1ccccc1)(COC(=O)c1ccccc1)COC(=O)c1ccccc1)c1ccccc1
not listed: [15] | [16] | [17] | [18] | [19] | [20]
inactive: all other assays above

COc1cc(-c2ccc(N=C=O)c(OC)c2)ccc1N=C=O
not listed: [5] | [6] | [17] | [18] | [19] | [20]
inactive: all other assays above

Cc1ccc(-n2nc(C(C)(C)C)cc2NC(=O)Nc2ccc(OCCN3CCOCC3)c3ccccc23)cc1
not listed: [7] | [9] | [12] | [15] | [16] | [18] | [19] | [20]
inactive: all other assays above

CCc1cc(Cc2cc(CC)c(N)c(CC)c2)cc(CC)c1N
active: [1] 30.6 µM | [18] 27.3 µM | [4] 48.6 µM | [8] 68.6 µM | [9] 54.5 µM
not listed: [3] | [7] | [15] | [16] | [19] | [20]
inactive: all other assays above

C[C@H]1[C@H]2CC[C@H]3[C@@H]4CC=C5C[C@@H](N(C)C)CC[C@]5(C)[C@H]4CC[C@]23CN1C
not listed: [3] | [13] | [15] | [17] | [18] | [20]
inactive: all other assays above

CCCCCCCCNC(C)C(O)c1ccc(SC(C)C)cc1 (stereo not drawn)
inactive: [19] | [17] | [5] | [13] | [14]
active: [1] 18.8 µM | [3] 23.7 µM | [18] 11.9 µM | [4] 13.3 µM | [7] 33.5 µM | [8] 29.8 µM | [10] 21.3 µM | [11] 23.9 µM

C=CC(=O)OCC(CO)(COCC(COC(=O)C=C)(COC(=O)C=C)COC(=O)C=C)COC(=O)C=C
active: [1] 0.48 µM | [20] 4.8 µM | [3] 5.38 µM | [4] 7.6 µM | [7] 10.7 µM | [16] 6.04 µM | [8] 15.2 µM | [9] 15.2 µM | [11] 21.6 µM
inactive: [19] | [17] | [5] | [6] | [12]

Cc1cc(O)c(C(C)(C)C)cc1Sc1cc(C(C)(C)C)c(O)cc1C
active: [1] 9.67 µM | [3] 30.6 µM | [18] 19.3 µM | [4] 24.3 µM | [7] 48.5 µM | [8] 30.6 µM | [9] 27.3 µM | [10] 48.9 µM | [11] 34.6 µM
inactive: [19] | [17] | [5] | [14]

Oc1cc2ccccc2c2ccccc12
inactive: [19] | [17] | [13] | [14]
active: [1] 4.86 µM | [3] 13.7 µM | [18] 5.45 µM | [4] 7.7 µM | [7] 13.7 µM | [16] 6.11 µM | [8] 6.86 µM | [10] 11 µM | [11] 5.49 µM

Cc1c(C)c2c(c(C)c1O)CCC(C)(COc1ccc(CC3SC(=O)NC3=O)cc1)O2 (stereo not drawn)
active: [1] 54.5 µM | [18] 11.9 µM | [16] 18.8 µM
not listed: [2] | [8] | [9] | [20]
inactive: all other assays above

CCCCCCCCCCn1cc[n+](CCCCCCCCCC)c1C
active: [1] 0.077 µM | [3] 24.4 µM | [18] 30.7 µM | [4] 27.3 µM | [6] 54.5 µM | [7] 30.7 µM | [8] 21.7 µM | [9] 30.7 µM | [10] 24.6 µM | [11] 21.9 µM
inactive: [19] | [17] | [5] | [15] | [12] | [13] | [14]

Oc1cccc(-c2c3nc(c(-c4cccc(O)c4)c4ccc([nH]4)c(-c4cccc(O)c4)c4nc(c(-c5cccc(O)c5)c5ccc2[nH]5)CC4)C=C3)c1
inactive: [19] | [17] | [5] | [10] | [11] | [12]
active: [1] 16.8 µM | [20] 26.6 µM | [3] 8.41 µM | [18] 8.41 µM | [4] 21.1 µM | [7] 10.6 µM

CCCCCCCCCCCCCCCCCC[N+](C)(C)Cc1ccccc1
active: [1] 0.155 µM | [3] 55 µM | [18] 24.6 µM | [4] 27.6 µM | [8] 27.6 µM | [9] 7.77 µM | [10] 49.5 µM | [11] 49.5 µM
inactive: [19] | [17] | [5] | [6]
